Common to all, as to test: NCI-60 one-dose screen, 48 h (100 = growth as untreated, 0 = no growth, -100 = all killed)
One assay deals with SR leukemia. Conditions: 10 µM unless noted.
The subject of the next assay is RPMI-8226 leukemia. Conditions: 10 µM.
A further assay concerns OVCAR-8 ovarian. The note with it: 10 µM unless noted.
The next assay has as its system OVCAR-5 ovarian. Conditions: 10 µM unless noted.
The test system of another assay is OVCAR-4 ovarian. The note with it: 10 µM unless noted.
A further assay concerns SK-OV-3 ovarian. The note with it: 10 µM.
The test system of the next assay is IGROV1 ovarian. The note with it: 10 µM unless noted.
For a further assay, the system named is OVCAR-3 ovarian. Conditions: 10 µM unless noted.
The next assay deals with HS 578T breast. Conditions: 10 µM unless noted.
For the next assay, the system named is T-47D breast. The note with it: 10 µM.
The next assay relates to BT-549 breast. The note with it: 10 µM unless noted.
Another assay concerns MDA-MB-435 melanoma. The note with it: 10 µM unless noted.
Another assay has as its system SW-620 colon. The note with it: 10 µM unless noted.
The test system of the next assay is MCF7 breast. The note with it: 10 µM unless noted.
A further assay deals with HCT-116 colon. The note with it: 10 µM unless noted.
The test system of a further assay is HCC-2998 colon. The note with it: 10 µM unless noted.
Another assay concerns KM12 colon. The note with it: 10 µM unless noted.
For another assay, the system named is NCI/ADR-RES ovarian. The note with it: 10 µM unless noted.

This is an account of results in PubChem BioAssay (NCI).

About 83,000 compounds went through this panel and 20% of them were active in at least one assay; those are over-represented in the sample as a whole.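 Step 1: grow cells in 96-well plates. Step 2: add test compound at a single concentration. Step 3: incubate 48 h. Step 4: record percent growth.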 Unmarked numbers belong to inactive results. Activity calls are given as the source filed them. How the source made its calls: active means growth percent below 10; inactive means the rest.

For the compound `Clc1ccc(Nc2ccnc(N3CCN(c4ccnc5cc(Cl)ccc45)CC3)n2)cc1`, the growth with SR leukemia was 37.2%; in the assay on RPMI-8226 leukemia it was 34.5%; in the assay on OVCAR-8 ovarian, 61.4%; in the assay with OVCAR-5 ovarian, 70.6%; in the assay with OVCAR-4 ovarian it was 41.9%; with SK-OV-3 ovarian it was 62.5%. In addition, the growth is -4.05% (active) in the assay on IGROV1 ovarian; 35.5% with OVCAR-3 ovarian; 49.1% with HS 578T breast; 15.2% in the assay on T-47D breast; 52.2% in the assay with BT-549 breast; 13.3% in the assay with MDA-MB-435 melanoma. For the same compound, the growth was 48.5% in the assay on SW-620 colon; 17.5% in the assay with MCF7 breast; 13.5% with HCT-116 colon; 64.7% in the assay on HCC-2998 colon; 36.8% in the assay on KM12 colon.
With `CCSc1nnc2c3cc(Br)ccc3n(C)c2n1`, the growth in the assay on SR leukemia is 92.7%; in the assay with RPMI-8226 leukemia it was 104%; in the assay with OVCAR-8 ovarian it was 97.2%; with OVCAR-5 ovarian it was 105%; in the assay with OVCAR-4 ovarian, 98%; with SK-OV-3 ovarian, 105%. The growth in the assay on IGROV1 ovarian is 90.8%; in the assay with OVCAR-3 ovarian, 109%; in the assay with HS 578T breast, 111%; with NCI/ADR-RES ovarian, 109%; in the assay with BT-549 breast, 95.6%; in the assay on MDA-MB-435 melanoma, 104%. Besides, the growth is 103% in the assay on SW-620 colon; 84.3% in the assay on MCF7 breast; 95.6% in the assay on HCT-116 colon; 111% in the assay with HCC-2998 colon; 103% in the assay with KM12 colon.
As to `COc1ncnc2c1ncn2C/C(Br)=C(\Br)CCl`, the growth is 8.2% (active) in the assay on SR leukemia; -25.4% (active) in the assay with RPMI-8226 leukemia; 0.995% (active) in the assay on OVCAR-8 ovarian; 62.1% in the assay with OVCAR-5 ovarian; -47.1% (active) in the assay on OVCAR-4 ovarian; 148% in the assay with SK-OV-3 ovarian. Also, the growth was 11.5% with IGROV1 ovarian; -94.2% (active) with OVCAR-3 ovarian; 23.5% in the assay with HS 578T breast; -40.4% (active) in the assay on NCI/ADR-RES ovarian; 70.2% with BT-549 breast; 3.99% (active) with MDA-MB-435 melanoma. Also, the growth is -73.6% (active) in the assay on SW-620 colon; 0.237% (active) with MCF7 breast; -82.3% (active) in the assay with HCT-116 colon; 89.8% in the assay on HCC-2998 colon; -5.61% (active) with KM12 colon.
Consider `O=C1C(N2CCOCC2)=Cc2cccc3cccc1c23`, for which the growth with SR leukemia is 40.8%; with RPMI-8226 leukemia it was 105%; in the assay on OVCAR-8 ovarian it was 96.1%; with OVCAR-5 ovarian it was 103%; in the assay with OVCAR-4 ovarian it was 90.5%; with SK-OV-3 ovarian it was 95.8%. Also, the growth with IGROV1 ovarian was 112%; in the assay on OVCAR-3 ovarian it was 101%; with HS 578T breast, 86.1%; in the assay on NCI/ADR-RES ovarian, 99.8%; in the assay on BT-549 breast, 109%; with MDA-MB-435 melanoma, 102%. Besides, the growth with SW-620 colon was 98.3%; in the assay with MCF7 breast, 66.2%; with HCT-116 colon it was 94.7%; in the assay with KM12 colon, 95.8%.
Take `Cc1ccc(S(=O)(=O)N2CCc3ccc(O)c4c3C2CCc2ccccc2-4)cc1` (stereo unspecified): the growth was 76.5% in the assay with SR leukemia; 95.8% in the assay on RPMI-8226 leukemia; 98.8% in the assay with OVCAR-8 ovarian; 110% in the assay with OVCAR-5 ovarian; 106% in the assay with OVCAR-4 ovarian; 101% in the assay with SK-OV-3 ovarian. Moreover, the growth was 113% with IGROV1 ovarian; 99.1% with OVCAR-3 ovarian; 106% with HS 578T breast; 104% in the assay on NCI/ADR-RES ovarian; 97.7% in the assay on MDA-MB-435 melanoma; 102% in the assay on SW-620 colon. Moreover, the growth in the assay on MCF7 breast is 103%; in the assay on HCT-116 colon, 108%; in the assay with HCC-2998 colon it was 104%; in the assay with KM12 colon, 95.2%.
As to `COc1ccc(NC(=O)COc2ccccc2)c(C(N)=O)c1`, the growth was 24.5% in the assay on SR leukemia; 11.9% in the assay with RPMI-8226 leukemia; 35.2% with OVCAR-8 ovarian; 43.6% in the assay with OVCAR-5 ovarian; 87.7% with OVCAR-4 ovarian; 4.18% (active) in the assay with SK-OV-3 ovarian. Moreover, the growth was 46% in the assay with IGROV1 ovarian; 0.699% (active) in the assay on OVCAR-3 ovarian; 27.9% in the assay with HS 578T breast; 5.8% (active) with NCI/ADR-RES ovarian; 55.9% in the assay on BT-549 breast; -70% (active) in the assay on MDA-MB-435 melanoma. In addition, the growth with SW-620 colon was 27.1%; in the assay on MCF7 breast, 23.8%; in the assay on HCT-116 colon, 25.9%; in the assay on HCC-2998 colon it was 46.5%; in the assay with KM12 colon, 25.2%.
As for `O=C(Nc1ccc(F)cc1)c1ccc(C(=O)Nc2ccc(F)cc2)cc1`, the growth was 94.5% with SR leukemia; 113% in the assay on RPMI-8226 leukemia; 99.6% in the assay on OVCAR-8 ovarian; 101% with OVCAR-5 ovarian; 93.4% with OVCAR-4 ovarian; 103% with SK-OV-3 ovarian. The growth is 109% in the assay with IGROV1 ovarian; 109% in the assay with OVCAR-3 ovarian; 106% in the assay on HS 578T breast; 116% in the assay on NCI/ADR-RES ovarian; 112% in the assay with BT-549 breast; 101% with MDA-MB-435 melanoma. Also, the growth in the assay on SW-620 colon is 109%; with MCF7 breast, 95.9%; in the assay with HCT-116 colon, 96.2%; in the assay on HCC-2998 colon, 111%; with KM12 colon it was 108%.
For `Cn1c2ccc(Cl)cc2c2nn(C(=O)c3ccccc3)c(=O)nc21`, the growth with SR leukemia is 93%; in the assay on RPMI-8226 leukemia, 106%; with OVCAR-8 ovarian, 101%; in the assay on OVCAR-5 ovarian, 99.5%; in the assay with OVCAR-4 ovarian, 114%; in the assay with SK-OV-3 ovarian it was 114%. In addition, the growth was 110% with IGROV1 ovarian; 111% in the assay with OVCAR-3 ovarian; 104% in the assay on HS 578T breast; 106% in the assay with NCI/ADR-RES ovarian; 122% in the assay on BT-549 breast; 111% in the assay on MDA-MB-435 melanoma. Moreover, the growth with SW-620 colon was 99.3%; in the assay on MCF7 breast, 94.7%; with HCT-116 colon it was 104%; in the assay on HCC-2998 colon, 111%; in the assay with KM12 colon, 106%.
`CN1CCc2c(c3ccccc3c3ccccc23)C1`: the growth with SR leukemia is 20.5%; in the assay with RPMI-8226 leukemia, 50.8%; in the assay with OVCAR-8 ovarian, 37.3%; with OVCAR-5 ovarian, 60%; in the assay on OVCAR-4 ovarian, 82.1%; in the assay with SK-OV-3 ovarian, 63%. In addition, the growth in the assay on IGROV1 ovarian is 61.4%; in the assay with OVCAR-3 ovarian, 63.7%; in the assay on HS 578T breast it was 82.4%; in the assay on NCI/ADR-RES ovarian, 45%; in the assay with BT-549 breast, 94.7%; in the assay on MDA-MB-435 melanoma, 51.4%. The growth in the assay on SW-620 colon was 28.7%; in the assay with MCF7 breast it was 26.4%; in the assay on HCT-116 colon, 16.9%; in the assay on HCC-2998 colon, 70%; in the assay on KM12 colon, 39.1%.
